Assay results from PubChem BioAssay AID1159580 (chemical genetic matrix, 2015).
Among all 5,500 compounds or so, about 2,000 (36%) were called active. Another 18% or so got no clear call; they are omitted. Cut-off read from the data, not from the text of the source: active = normalized growth mostly below about 0.91 (no sharp cut-off); inconclusive = no clear call, values can overlap the other calls; inactive = mostly above about 0.92. The list shows a part of the results.

Assay: chemical genetic growth profiling, strain panel (AID 1159580);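 note: tested at 20 µM; growth read once vehicle control cultures reached saturation at 30 °C; 1 = growth at the plate median or of vehicle wells; lower values mean less growth of the strain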
Conditions: S. cerevisiae deletion strains, growth OD

Measured: normalized growth

CC(=O)[C@H]1CC[C@H]2[C@@H]3CCC4=CC(=O)CC[C@]4(C)[C@H]3CC[C@]12C
active: locus YGR229C, strain SMI1, hits give low values 1.17 [resistant]
inactive: locus YAL013W, strain DEP1, hits give low values 0.994 | locus YAL040C, strain CLN3, hits give low values 0.992 | locus YCL061C, strain MRC1 (second series), hits give low values 1 | locus YDR363W, strain ESC2, hits give low values 1.01 | locus YER002W, strain NOP16, hits give low values 0.973 | locus YGR078C, strain PAC10, hits give low values 0.998 | locus YJR075W, strain HOC1, hits give low values 0.99 | locus YMR307W, strain GAS1, hits give low values 0.979 | locus YNL175C, strain NOP13, hits give low values 0.991 | locus YNL197C, strain WHI3, hits give low values 0.986 | locus YNL224C, strain SQS1, hits give low values 0.992 | locus YOR083W, strain WHI5 (second series), hits give low values 1.01 | locus YPL055C, strain LGE1, hits give low values 0.99 | locus YPL241C, strain CIN2, hits give low values 0.995
